# “And” between values parts separate entries of the source, which are not always exact repeats. Equal values may be shown once. Results filed as inconclusive are left out. Entries that show only a call come without a potency. A number with no mark means an inactive call. The source made the active and inactive calls. Calls come from the whole dose curve; as a rule, active = well fitted curve in the direction sought with a large enough effect; inconclusive = small, poorly fitted or top-dose-only effect, or another doubt; inactive = no such curve, though single readings can be large; an effect the other way counts as inactive or inconclusive.
# Key:
# [1] = target: Cellular tumor antigen p53 (Homo sapiens) (UniProt P04637); assay: Primary qHTS for small molecule compounds that upregulate eGFP-tagged delta133p53alpha (in N-terminal) cells. (AID 2060322); conditions: NCI-H358 eGFP-delta133p53alpha fluorescence, 24 h; activation: active compounds read high; note: nearly all actives have a fitted effect of over 75% in size; note: potency is the fitted concentration of half-maximal effect; for activation: series mostly up to about 56 µM
# Chain of Cellular tumor antigen p53 (Homo sapiens) (P04637 whole entry, looked up): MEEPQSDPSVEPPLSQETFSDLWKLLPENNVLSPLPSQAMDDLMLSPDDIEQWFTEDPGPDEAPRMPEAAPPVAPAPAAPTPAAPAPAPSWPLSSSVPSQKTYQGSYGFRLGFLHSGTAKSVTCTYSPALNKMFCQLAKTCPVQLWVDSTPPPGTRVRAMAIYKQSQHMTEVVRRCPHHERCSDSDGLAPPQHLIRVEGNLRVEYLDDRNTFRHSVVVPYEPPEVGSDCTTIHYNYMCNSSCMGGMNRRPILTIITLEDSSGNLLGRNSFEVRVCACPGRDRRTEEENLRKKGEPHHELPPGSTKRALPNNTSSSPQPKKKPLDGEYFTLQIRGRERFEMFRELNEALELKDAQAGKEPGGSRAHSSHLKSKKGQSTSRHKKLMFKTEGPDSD
# Summary of the method: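 NCI-H358 cells pre-induced 24 h with 10 ng/ml doxycycline to express N-terminal eGFP-delta133p53alpha, then dosed 24 h at 37C without doxycycline; fixed, Hoechst-stained, GFP intensity by laser scanning cytometry, normalized to DMSO (0%) and 57.5 uM 5-azacytidine (100%).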
# [2] = target: Aldehyde dehydrogenase, mitochondrial (Homo sapiens) (UniProt P05091); assay: qHTS for Inhibitors of the Aldehyde Dehydrogenase Family (ALDH2) Primary screen (AID 2061308); note: nearly all actives have a fitted effect of over 55% in size
# [3] = target: Retinaldehyde dehydrogenase 3 (Homo sapiens) (UniProt P47895); assay: qHTS for Inhibitors of the Aldehyde Dehydrogenase Family (ALDH1A3) Validation screen (AID 2061312); note: nearly all actives have a fitted effect of over 45% in size
# [4] = target: Retinaldehyde dehydrogenase 3 (Homo sapiens) (UniProt P47895); assay: qHTS for Inhibitors of the Aldehyde Dehydrogenase Family (ALDH1A3) Primary screen (AID 2061315)
# [5] = BET inhibitor-based combinations targeting novel dependencies in MECOM-rearranged (r) AML: SET-2 cell line (AID 2202231); conditions: SET-2 AML cells viability, CellTiter-Glo luminescence, 48 h; viability: active compounds read low, concentration not given here; note: nearly all actives have a fitted effect of over 35% in size; note: potency is the fitted concentration of half-maximal effect
# Summary of the method: (§1)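 Luminescent ATP readout (CellTiter-Glo) after 48 hr drug exposure gives viability. Curves span 11 concentrations and are normalized to DMSO and empty wells. Activity is reported as area under the curve and its Z-transform within each cell line.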
# [6] = BET inhibitor-based combinations targeting novel dependencies in MECOM-rearranged (r) AML: OCI-AML3 cell line (AID 2202232); conditions: Potency: OCI-AML3 viability; note: nearly all actives have a fitted effect of over 35% in size; note: potency is the fitted concentration of half-maximal effect
# Summary of the method: as §1
# [7] = BET inhibitor-based combinations targeting novel dependencies in MECOM-rearranged (r) AML: MV-4-11 cell line (AID 2202233); note: nearly all actives have a fitted effect of over 45% in size; note: potency is the fitted concentration of half-maximal effect
# Summary of the method: (§2)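 Luminescent ATP readout (CellTiter-Glo, 15 min at room temperature) after 48 hr drug exposure gave viability. Dose-response curves, normalized to DMSO and empty-well controls, were summarized as area under the curve and its mean-centred Z-score.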
# [8] = BET inhibitor-based combinations targeting novel dependencies in MECOM-rearranged (r) AML: UCSD-AML1 cell line (AID 2202235); note: nearly all actives have a fitted effect of over 40% in size; note: potency is the fitted concentration of half-maximal effect
# Summary of the method: as §2
# [9] = BET inhibitor-based combinations targeting novel dependencies in MECOM-rearranged (r) AML: AML-191 cell line (AID 2202236; note: nearly all actives have a fitted effect of over 35% in size; note: potency is the fitted concentration of half-maximal effect)
# Summary of the method: as §1
# [10] = BET inhibitor-based combinations targeting novel dependencies in MECOM-rearranged (r) AML: AML-194 cell line (AID 2202237; note: nearly all actives have a fitted effect of over 40% in size; note: potency is the fitted concentration of half-maximal effect)
# Summary of the method: as §1
# [11] = BET inhibitor-based combinations targeting novel dependencies in MECOM-rearranged (r) AML: HNT-34 cell line (AID 2202234); note: nearly all actives have a fitted effect of over 35% in size; note: potency is the fitted concentration of half-maximal effect
# Summary of the method: as §2
Structure (SMILES),activation [1],Potency [2],Potency [3],Potency [4],viability [5] [%],Potency [6],Potency [7],Potency [8],Potency [9],Potency [10],Potency [11],Potency [5],Potency [1]
CC(C)OC(=O)C1=CN(C(=O)c2ccc(F)c(F)c2)CC(C)(C)c2c1[nH]c1ccccc21,-3.85% and 0.955%,inactive,inactive,inactive,109,inactive,inactive,inactive,inactive,inactive,,,
COC(=O)N(C)c1c(N)nc(-c2nn(Cc3ccccc3F)c3ncccc23)nc1N,-15.8%,inactive,inactive,inactive,119,inactive,inactive,,inactive,inactive,,,
Cc1csc(NC(=O)c2sc3nc4c(c(C(F)(F)F)c3c2N)CCC4)n1,-4.78%,inactive,inactive,inactive,97.5,,inactive,inactive,,,inactive,,
Cn1cc(-c2ccc(F)c(C(F)(F)F)c2)nc1C1CCN(c2ncnc3[nH]ncc23)CC1,10%,inactive,inactive,inactive,96.6,0.742 µM (active),,inactive,20.9 µM (active),inactive,,,
Cc1cnc(Nc2cccc(CN3CCOCC3)c2)nc1Nc1cccc(S(=O)(=O)NC(C)(C)C)c1,11%,inactive,inactive,inactive,,,0.332 µM (active),1.32 µM (active),1.66 µM (active),1.32 µM (active),1.66 µM (active),2.63 µM (active),
CCCCc1oc2ccc(NS(C)(=O)=O)cc2c1C(=O)c1ccc(OCCCN(CCCC)CCCC)cc1,2.56%,inactive,inactive,inactive,,14.8 µM (active),10.5 µM (active),10.5 µM (active),10.5 µM (active),10.5 µM (active),,18.6 µM (active),
Cc1ccc2nc(NC(=O)CSc3nc4c(c(=O)n3-c3ccccc3)SCC4)sc2c1,24.2% and -14.8%,inactive,inactive,inactive,114,,inactive,inactive,inactive,inactive,inactive,,
CCN(CC)CCNC(=O)c1ccc2nc(-c3ccccc3)c(-c3ccc(CN4CCC(n5c(=O)[nH]c6ccccc65)CC4)cc3)nc2c1,,inactive,inactive,inactive,,8.33 µM (active),6.61 µM (active),,9.34 µM (active),7.42 µM (active),8.33 µM (active),8.33 µM (active),4.32 µM (active) and 8.49 µM (active)
CC(C)(N)C(=O)N[C@H](COCc1ccccc1)C(=O)N1CCC2(CC1)CN(S(C)(=O)=O)c1ccccc12,18.6% and 11%,inactive,inactive,inactive,104,11.8 µM (active),10.5 µM (active),,20.9 µM (active),,,,
CC(C)C[C@H](NC(=O)[C@H](Cc1ccccc1)NC(=O)c1cnccn1)B(O)O,,inactive,inactive,inactive,,0.0105 µM (active),0.0132 µM (active),0.0186 µM (active),0.0186 µM (active),0.0209 µM (active),,0.0166 µM (active),968 nM (active) and 379 nM (active)
CCCCNc1ncc(-c2ccc(CN3CCOCC3)cn2)c(NC2CCC(O)CC2)n1 (stereo not given),-4.77%,inactive,inactive,inactive,114,1.15 µM (active),0.144 µM (active),8.11 µM (active),,,,,
O=C(c1cc(Cc2n[nH]c(=O)c3ccccc23)ccc1F)N1CCN(C(=O)C2CC2)CC1,8.16% and -16.2%,inactive,inactive,inactive,80.3,,8.33 µM (active),,,,,,
CCCN1CCN(c2ccc(C(=O)NC3(C(=O)NCC#N)CCCCC3)cc2)CC1,-6.68%,inactive,inactive,inactive,102,,inactive,inactive,inactive,,inactive,,
COc1cccc(Nc2c(C(N)=O)cnc3c(C)cc(S(=O)(=O)c4cccc(C(=O)N(C)C)c4)cc23)c1,11.1% and -9.07%,inactive,inactive,inactive,120,16.6 µM (active),3.32 µM (active),inactive,5.9 µM (active),inactive,,,
CNC(=O)c1cccc(-c2ccc3c(N4CCOC[C@@H]4C)nc(N4CCOC[C@@H]4C)nc3n2)c1,20%,inactive,inactive,inactive,,0.263 µM (active),0.372 µM (active),0.0661 µM (active),,,,0.59 µM (active),
